Screening results as filed in PubChem BioAssay.
TbPYK inhibitor – inhibitors of Trypanosoma brucei pyruvate kinase; Q57TT1; TbPYK enzyme, Kinase-Glo Plus ATP luminescence, 45 min; Potency, µM (top dose mostly 76.8 µM), without a hit: top-dose activity, negative = inhibition, most hits filed as inhibitors; actives 0.12% (n = 410,000); note: potency is the fitted concentration of half-maximal effect; % is set by controls: 0 for no effect and ±100 for the full control effect; nearly all actives have a fitted effect of over 50% in size
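In this concentration-response screen, enzyme-free wells defined baseline while DMSO plates tracked drift. Each reaction combined TbPYK, substrate, compound and 130 uM ADP for 45 min at room temperature. Kinase-Glo Plus luminescence gave the signal.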
Giardia FBPA inh – Giardia lamblia aldolase inhibition. A8B2U2. purified Giardia FBPA. Potency, µM (highest dose often 59.6 µM), for inactives: at the highest dose activity, negative = inhibition, usual class: inhibitors. actives 0.71% (n = 290,000). AID 2451; note: potency is the fitted concentration of half-maximal effect; % is set by controls: 0 for no effect and ±100 for the full control effect; nearly all actives have a fitted effect of over 55% in size
Target sequence (A8B2U2 whole entry, looked up): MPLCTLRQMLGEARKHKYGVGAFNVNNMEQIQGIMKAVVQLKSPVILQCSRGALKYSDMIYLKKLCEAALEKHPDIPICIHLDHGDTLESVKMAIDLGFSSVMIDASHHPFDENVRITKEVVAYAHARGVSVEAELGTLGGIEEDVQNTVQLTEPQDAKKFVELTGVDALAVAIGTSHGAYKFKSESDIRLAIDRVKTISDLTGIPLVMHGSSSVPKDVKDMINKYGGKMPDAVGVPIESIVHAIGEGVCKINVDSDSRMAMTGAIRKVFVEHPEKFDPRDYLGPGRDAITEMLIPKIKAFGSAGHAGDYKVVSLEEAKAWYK
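40 nM FBPA preincubated 10 min at RT with compound (up to 57.5 uM final), then substrate plus GAPDH/TPI/NAD/arsenate coupling and diaphorase/resazurin added. Fluorescence read after 20 min at RT, 525/598 nm.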
LmPK inh – LmPK (Leishmania mexicana) enzyme inhibition. purified LmPK, Kinase-Glo ATP luminescence, 1 h. AID 1721. Potency, µM (top dose mostly 57.5 µM), for the others: at the highest dose activity change, negative = inhibition, most hits filed as inhibitors. Q27686. actives 0.37% (n = 290,000); note: potency is the fitted concentration of half-maximal effect; % is set by controls: 0 for no effect and ±100 for the full control effect
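Screened at intermediate enzyme activity to detect both inhibitors and activators: LmPK at 0.1 nM, with a 0.5 nM enzyme column as activation reference. PEP 0.5 mM, ADP 0.1 mM; ATP detected by luminescence after 1 h.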
Sm TGR inh – inhibitors of Schistosoma mansoni thioredoxin glutathione reductase | Q962Y6 | purified TGR, DTNB reduction, TNB absorbance 405 nm | Potency, µM (highest dose often 114 µM), for the others: at the highest dose activity change, negative = inhibition, usual class: inhibitors | actives 3% (n = 360,000); note: potency is the fitted concentration of half-maximal effect; % is set by controls: 0 for no effect and ±100 for the full control effect; nearly all actives have a fitted effect of over 60% in size
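TGR 20 nM + NADPH 100 uM (dispensed conc.), cpd preinc 15 min RT; start with NADPH (500 uM addition) then DTNB (15 mM addition). Kinetic TNB absorbance, 405 nm filter. Four-parameter Hill fit across titration.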
Shiga toxin inh – inhibitors of Shiga toxin in Vero cells | Vero cells, Shiga toxin protein synthesis inhibition reporter | inhibition, % at 38.7 µM | actives 9.2% (n = 290,000) | AID 2315; in the data active = inhibition mostly above about 28%, no sharp cut-off; inactive = mostly below about 43%; note: 0% is about no effect
CHX counter – counter-screen for Shiga toxin inhibitors: cycloheximide protein synthesis inhibition. actives 12% (n = 300,000). cell reporter, cycloheximide protein synthesis inhibition counterscreen. max response, %. AID 2314; in the data active = max response mostly above about 13%, no sharp cut-off; inactive = mostly below about 14%; note: read at 38.3 µM for the half of the compounds with a filed dose; 0% is about no effect
An asterisk follows results filed as active; ? = inconclusive; . = not tested or not shown; [ ] = dose if it differs, or a comment. Shown is part of a subset that was picked to be rich in hits. Unless noted, calls come from the whole dose curve; as a rule, active = well fitted curve in the direction sought with a large enough effect; inconclusive = small, poorly fitted or top-dose-only effect, or another doubt; inactive = no such curve, though single readings can be large; an effect the other way counts as inactive or inconclusive.

SMILES	TbPYK inhibitor	Giardia FBPA inh	LmPK inh	Sm TGR inh	Shiga toxin inh	CHX counter
Cc1csc(CN(C)C(=O)CC2C(=O)NCCN2Cc2ccc(F)c(F)c2)n1 (configuration not stated)	-1%	.	-4%	?	12	-1
Cc1cc(C(=O)NNc2ccc(C)c(C)c2)no1	5%	-4%	1%	50µM*	15	16
Cc1c(NC(=O)c2ccc(C(C)(C)C)cc2)cccc1[N+](=O)[O-]	-1%	-9%	3%	-14%	23	27*
Cc1ccc(O)c(NC(=O)CSc2n[nH]c(-c3ccccc3)n2)c1	-4%	.	5%	3%	8	-1
COCCn1c(C)cc(C(=O)COC(=O)c2n[nH]c3ccccc23)c1C	-6%	3%	?	-12%	31	11*
O=C(Nc1ccc2c(c1)OCCO2)c1ccco1	-4%	-1%	25µM*	-1%	112*	40*
COCCNc1nc(-c2cccc(OC)c2)nc2ccccc12	.	-15%	.	.	.	.
CCC(O)C1CCN(C(=O)c2cc(COc3ccc(F)cc3F)on2)CC1 (configuration not stated)	-9%	.	0%	-3%	17	17
COC(=O)c1ccc(C(=O)OC)c(NC(=O)c2c(-c3ccccc3)noc2C)c1	2%	.	.	-4%	.	.
c1ccc(N2CC3CCc4ccccc4C3=N2)cc1 (configuration not stated)	0%	-11%	-7%	45µM*	64*	39*
Cc1cn([C@H]2C[C@H](O)[C@@H](CNCc3ccc(Oc4cc(-n5cccn5)ncn4)cc3)O2)c(=O)[nH]c1=O	-14%	.	.	.	.	.
C/C(CC(=O)Nc1ccc(C)c(Cl)c1)=N\NC(=O)Cc1ccccc1	-4%	2%	1%	-13%	-7	8
O=C(NC(=S)NCc1ccc(-c2nc3ccccc3s2)cc1)c1ccco1	-10%	2%	6%	2%	64*	30*
Cn1c(N2CCOCC2)nc2c1c(=O)n(Cc1ccc(Cl)c(Cl)c1)c(=O)n2C	1%	1%	3%	-1%	5	-3
CN(C)C(=O)c1ccc(-c2ccc3ncnc(N(C)C)c3c2)cc1	.	3%	.	.	.	.
Cc1c(-c2ccc(Cl)cc2Cl)nc2ccccc2c1C(=O)NCCN1CCOCC1	-6%	2%	6%	3%	-11	-3
O=C1C2C(C(=O)N1/N=C/c1cccc([N+](=O)[O-])c1)C1C=CC2C12CC2 (configuration not stated)	-7%	3%	-1%	12%	75*	52*
CNC(=S)N/N=C(\C)c1ccc(C(C)(C)C)cc1	4%	-3%	1%	3%	30*	24*
C1CN(CC2CCN(c3nc4nonc4nc3N3CCSCC3)CC2)CCO1	0%	6%	1%	28µM*	1	4
CCn1cc(/C=N/NC(=O)c2ccc(C#N)cc2F)c2ccccc21	2%	16µM*	3%	-2%	-13	-2
CN(Cc1nc(-c2cccs2)no1)CC(O)c1ccccc1 (configuration not stated)	-2%	4%	1%	8%	56*	44*
Cc1ccc(Cl)c2sc(NC(=O)C3=COCCO3)nc12	-4%	.	-2%	10%	74*	27*
CSC1=NCCN1C(=O)c1ccc(Br)o1	-4%	1%	9%	-13%	92*	39*
O=C1C(=Cc2ccc(Br)o2)C(=O)c2ccccc21	-12%	-1%	-25%	11µM*	-3	30*
Cc1nnc(C)n1/N=C/c1ccc2c(c1)OCCO2	-3%	6%	0%	-30%	-11	3
SMILES	TbPYK inhibitor	Giardia FBPA inh	LmPK inh	Sm TGR inh	Shiga toxin inh	CHX counter
Cc1ccc(C(=O)NN2C(=O)CSC2=S)cc1	2%	-5%	-10%	-2%	15	-3
COc1ccc(C(=O)c2coc3c2C(=O)C(=O)c2ccccc2-3)cc1	-3%	7.1µM*	5%	-25%	76*	33*
N#C/C(=N\Nc1ccc(S(=O)(=O)N2CCCCC2)cc1)C(N)=S	-14%	-24%	-6%	-1%	-2	-2
CCN(CC)c1ccc2c(c1)oc(=O)c1c(Cl)cc(=O)oc12	1%	-1%	4%	6.3µM*	8	-2
O=C(CCCOc1ccc(Cl)cc1Cl)N1CCCc2ccccc21	-13%	-3%	16%	-10%	56*	30*
COCCC(=O)Nc1ccc2c(c1)CN(C(=O)c1ccc(CSC)o1)CC2	-10%	16%	3%	45µM*	2	-3
CCC(=O)NCc1csc(-c2cccs2)n1	5%	5%	-9%	-21%	28	24*
CCOc1ccccc1NC(=O)c1c(NC(=O)c2cccc(C)c2)sc2c1CCCC2	-10%	.	.	?	.	.
CN(C)CCN(C(=O)c1ccc2ccccc2c1)c1nc2cc3c(cc2s1)OCO3	-1%	.	.	.	.	.
O=C(Nc1ccc2c(c1)OCCO2)c1oc2ccccc2c1NC(=O)C1CC1	2%	-15%	0%	24%	17	3
CC1(C(=O)NS(=O)(=O)c2ccc(C#N)cc2)CCN1C(=O)c1ccccc1CCc1ccccc1 (configuration not stated)	0%	.	.	.	.	.
O=[N+]([O-])c1ccc2nc(CN3CCCCC3)[nH]c2c1	1%	-3%	-2%	-1%	20	15
NN/C(=C\[N+](=O)[O-])Nc1ccccc1	1%	-25%	-6%	22µM*	40	13
Cc1c(OCc2ccc([N+](=O)[O-])cc2)ccc2c3c(c(=O)oc12)CCC3	2%	1%	1%	-16%	29	31*
Cc1ccc(C(=O)N2CCN(S(=O)(=O)c3ccccc3[N+](=O)[O-])C2)cc1	8%	-6%	-5%	32%	92*	37*
Cc1cccc(C)c1NC(=O)c1c[nH]c2ccccc12	-2%	11%	-2%	16%	74*	16*
O=C(NCc1cccs1)Nc1ccc2c(c1)OCO2	1%	4%	4%	1%	69*	40*
O=C(COC(=O)c1cccc2ccccc12)NCCCc1ccccc1	9%	1%	-1%	-6%	-4	2
O=C(NNC(=O)C1CC1)c1cc(Br)c(Br)s1	1%	.	.	.	.	.
COc1cccc(C(=O)Nc2ccc(-c3nc4ccccc4o3)c(O)c2)c1	-3%	-3%	14%	-2%	53*	14
CN(C)CCN(C(=O)c1ccc2c(c1)OCCO2)c1nc2cc3c(cc2s1)OCO3	0%	-29%	5%	-1%	71	55*
c1ccc2c(-n3cccn3)cccc2c1	1%	0%	-8%	5%	83*	36*
COC(=O)c1cc(-c2ccc(C)cc2)n[nH]1	6%	-1%	-4%	-2%	82*	48*
CN(C)c1ccc(C=c2c3ccccc3n3c2c2c([n+]3C)CCCC2)cc1	-11%	.	.	.	.	.
